Rab9 prom act = qHTS Assay for Rab9 Promoter Activators. Huh7 Rab9 promoter-luciferase reporter, luminescence, 24 h. Potency, µM (titrated, usually from 9.22 µM), inactives show top-dose activation, negative = inhibition, hits mostly activators. 2.8% of 320,000 active. AID 485297, 2010; also: % of control where 0% means no effect; nearly all actives have a fitted effect of over 60% in size
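Cells were plated at 1500 per well in reduced-serum medium with 10% FBS and left 2 h. Compound in DMSO was then added for 24 h at 37 °C. Reporter signal was read by luminescence after 10 min with luciferase detection reagent.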
ELG1 DNA repair = qHTS screen for small molecules that inhibit ELG1-dependent DNA repair in human embryonic kidney (HEK293T) cells expressing luciferase-tagged ELG1; HEK293T ELG1-luciferase reporter, luminescence, 16 h; DNA damage induced by 5-fluorouridine; Potency, µM (titrated, usually from 46.1 µM), for inactives: at the top dose activity change, negative = inhibition, actives largely listed as inhibitors; 2.3% of 330,000 active; also: % is scaled to controls: 0 for no effect and ±100 for the full control effect; nearly all actives have a fitted effect of over 55% in size
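Luminescence from the luciferase reporter, measured 30 min after ONE-Glo reagent at room temperature, was the read-out. Beforehand, 2,000 cells per well were exposed for 16 hr at 37 °C to 5-fluorouridine together with compound or vehicle.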
FLuc modulator = qHTS profiling assay for firefly luciferase inhibitor/activator using purifed enzyme and Km concentrations of substrates (counterscreen for miR-21 project); Luciferin 4-monooxygenase (Photinus pyralis), P08659; purified FLuc, Km substrates, luminescence inhibition; Potency, µM (doses to about 57.5 µM), for inactives: top-dose activity change, negative = inhibition, most hits filed as inhibitors; 6.9% of 360,000 active;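 also: plate controls were vehicle for no effect and reference inhibitor for full effect; nearly all actives have a fitted effect of over 55% in size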
Target sequence (P08659 whole entry, looked up): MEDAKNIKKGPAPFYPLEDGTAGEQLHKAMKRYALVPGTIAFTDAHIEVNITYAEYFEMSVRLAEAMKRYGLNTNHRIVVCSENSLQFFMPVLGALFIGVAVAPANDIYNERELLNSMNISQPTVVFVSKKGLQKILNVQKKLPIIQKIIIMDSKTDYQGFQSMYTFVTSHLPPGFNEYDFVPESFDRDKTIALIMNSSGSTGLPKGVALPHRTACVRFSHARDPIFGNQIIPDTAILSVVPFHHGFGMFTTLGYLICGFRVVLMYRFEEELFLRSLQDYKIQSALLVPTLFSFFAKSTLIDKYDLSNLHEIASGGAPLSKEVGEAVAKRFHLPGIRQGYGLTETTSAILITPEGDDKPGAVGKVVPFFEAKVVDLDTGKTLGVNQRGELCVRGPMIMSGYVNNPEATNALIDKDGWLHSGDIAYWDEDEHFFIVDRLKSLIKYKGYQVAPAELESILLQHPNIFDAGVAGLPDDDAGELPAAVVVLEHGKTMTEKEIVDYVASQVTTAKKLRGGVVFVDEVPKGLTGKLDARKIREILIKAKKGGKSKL
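Biochemical qHTS of compounds, final roughly 60 µM downward over six points, against 10 nM purified firefly luciferase using Km concentrations of substrates (10 uM D-luciferin, 10 uM ATP) in Tris acetate pH 7.5 buffer; luminescence output.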
SMN2 splice enh = qHTS Assay for Enhancers of SMN2 Splice Variant Expression; 2.8% of 210,000 active; AID 1458, 2008; HEK293 SMN2-luciferase splicing reporter, luminescence, 30-36 h; Potency, µM (titrated, usually from 46.1 µM), without a hit: at the top dose activity change, positive = activation, hits mostly activators; also: % of control where 0% means no effect; nearly all actives have a fitted effect of over 55% in size
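HEK293 cells carry an SMN2 […]–luciferase reporter in which exon 7 inclusion puts luciferase in frame. Cells were plated 10-12 h before compound addition, then incubated 30-36 h at 37C. ONE-Glo luminescence was read; sodium butyrate at 4.5 mM final served as control.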
ELG1 genotoxic = qHTS screen for small molecules that induce genotoxicity in human embryonic kidney (HEK293T) cells expressing luciferase-tagged ELG1; HEK293T ELG1-luciferase reporter, luminescence, 16 h; Potency, µM (titrated, usually from 46 µM), inactives show top-dose activity change, positive = activation, hits mostly activators; 1.3% of 330,000 active; also: % of control where 0% means no effect; nearly all actives have a fitted effect of over 60% in size
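HEK293T cells expressing luciferase-tagged ELG1 were treated with compound or DMSO for 16 hr at 37°C. Luciferase activity was then read after 30 min with ONE-Glo at room temperature; rising signal flags genetic stress.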
NPC1 promoter act = qHTS Assay for NPC1 Promoter Activators | Potency, µM (highest dose often 9.22 µM), inactives show top-dose activation, usual class: activators | 2.4% of 320,000 active | Huh7 NPC1 promoter luciferase reporter, 24 h | AID 485313, 2010; also: % of control where 0% means no effect; nearly all actives have a fitted effect of over 60% in size
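Huh7 reporter cells (NPC1 promoter driving luciferase) are dosed with compound for 24 h at 37 °C, 5% CO2; luciferase detection reagent is then added and luminescence measured after 10 min at ambient temperature.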
* marks the source's active call; other numbers are inactive results. Rows were chosen to be rich in hits. Some 9.3% of all compounds tested hit in one or more screens of this group. Calls follow the shape of the dose curve; as a rule, active = well fitted curve in the direction sought with a large enough effect; inconclusive = small, poorly fitted or top-dose-only effect, or another doubt; inactive = no such curve, though single readings can be large; an effect the other way counts as inactive or inconclusive. Potency is read from the fitted curve at half-maximal effect.

How did O=C(c1ccco1)N1CCCC(c2nc(-c3ccc(S(=O)(=O)NCc4ccccc4)cc3)no2)C1 (centres undefined) do in these assays?
Rab9 prom act: -11.3%; ELG1 DNA repair: 20.6µM*; FLuc modulator: 0.4%; SMN2 splice enh: -69.7%; ELG1 genotoxic: -11.8%; NPC1 promoter act: -6.5%

How did COc1ccccc1Cc1nc(-c2cccnc2)no1 do in these assays?
Rab9 prom act: -3.3%; ELG1 DNA repair: 0.8%; FLuc modulator: -3.8%; ELG1 genotoxic: 9.8%; NPC1 promoter act: 2.1%

What do the screens show for `c1ccc(Oc2cccc(OCCn3cncn3)c2)cc1`?
Rab9 prom act: 6.3%; ELG1 DNA repair: 16.9%; FLuc modulator: inconclusive; SMN2 splice enh: -0.1%; ELG1 genotoxic: 10.5%; NPC1 promoter act: 0.1%

What do the screens show for `Nc1ccc2nc(-c3ccc(-c4nc5ccc(N)cc5[nH]4)cc3)[nH]c2c1`?
Rab9 prom act: -1.4%; ELG1 DNA repair: -14.1%; FLuc modulator: -16.0%; ELG1 genotoxic: -5.1%; NPC1 promoter act: -5.8%

What do the screens show for `C=CCOc1ccccc1CNc1ccccc1C`?
Rab9 prom act: -4.2%; ELG1 DNA repair: 16.4%; FLuc modulator: -0.2%; SMN2 splice enh: -4.0%; ELG1 genotoxic: -0.1%; NPC1 promoter act: 0.4%

Results for Cc1cc(NC(=O)Nc2ccc(Cl)cc2)n(C(C)(C)C)n1 ?
Rab9 prom act: -0.5%; ELG1 DNA repair: -1.9%; FLuc modulator: 2.2%; ELG1 genotoxic: -3.8%; NPC1 promoter act: 2.1%

Results for Cc1cc(C)cc(N(CC(=O)NCc2ccc(F)cc2)C(=O)c2snc(C(N)=O)c2N)c1 ?
Rab9 prom act: -2.9%; ELG1 DNA repair: -4.4%; FLuc modulator: 1.2%; ELG1 genotoxic: 8.0%; NPC1 promoter act: -8.2%

Results for O=C(Nc1ccccc1)Nc1ccc(Br)c(Cl)c1 ?
Rab9 prom act: 18.1%; ELG1 DNA repair: 9.6%; FLuc modulator: 6.75µM*; SMN2 splice enh: inconclusive; ELG1 genotoxic: -8.8%; NPC1 promoter act: inconclusive

How did COc1cccc(/C=C2\SC(N3CCCC(C)C3)=NC2=O)c1OC (centres undefined) do in these assays?
Rab9 prom act: inconclusive; ELG1 DNA repair: inconclusive; FLuc modulator: 5.36µM*; ELG1 genotoxic: inconclusive; NPC1 promoter act: inconclusive

What do the screens show for `CN1CCCN(Cc2nc(-c3cccc(C(F)(F)F)c3)no2)CC1`?
Rab9 prom act: 1.9%; ELG1 DNA repair: inconclusive; FLuc modulator: -2.2%; ELG1 genotoxic: 1.5%; NPC1 promoter act: -2.1%

Results for Cc1cccc(C)c1NC(=O)c1sc(-n2nc(C)c(Cc3ccc4c(c3)OCO4)c2C)nc1C ?
FLuc modulator: -5.0%

Results for COC(=O)CNC(=O)CNC(=O)c1nn(-c2ccc(OC)c(OC)c2)c(=O)c2ccccc12 ?
Rab9 prom act: -0.7%; ELG1 DNA repair: -0.8%; FLuc modulator: 0.3%; ELG1 genotoxic: -1.8%; NPC1 promoter act: 3.5%

How did CCCCn1c(N)c(N(CCOC)C(=O)c2ccc(F)c(S(=O)(=O)N3CCOCC3)c2)c(=O)[nH]c1=O do in these assays?
Rab9 prom act: -1.1%; ELG1 DNA repair: 12.2%; FLuc modulator: -0.2%; ELG1 genotoxic: -6.4%; NPC1 promoter act: 0.1%

What do the screens show for `Cc1cc(=O)oc2cc(NC(=O)c3ccnn3C)ccc12`?
Rab9 prom act: 3.98µM*; ELG1 DNA repair: inconclusive; FLuc modulator: inconclusive; ELG1 genotoxic: 16.4µM*; NPC1 promoter act: 2.82µM*

What do the screens show for `Cc1nn(-c2cccc(C(=O)O)c2)c(C)c1[N+](=O)[O-]`?
Rab9 prom act: -0.4%; ELG1 DNA repair: -4.0%; FLuc modulator: -10.3%; SMN2 splice enh: 3.3%; ELG1 genotoxic: 1.3%; NPC1 promoter act: -3.6%

How did Cc1nc2ccc(NC(=O)Cc3cccs3)cc2s1 do in these assays?
Rab9 prom act: 2.51µM*; ELG1 DNA repair: inconclusive; FLuc modulator: 7.57µM*; SMN2 splice enh: inconclusive; ELG1 genotoxic: inconclusive; NPC1 promoter act: 3.98µM*

Results for COC(=O)COc1ccc2oc(=O)cc(-c3cc4ccccc4o3)c2c1 ?
Rab9 prom act: -0.2%; ELG1 DNA repair: 1.4%; FLuc modulator: -0.5%; ELG1 genotoxic: 9.8%; NPC1 promoter act: 6.5%

Results for CC(=O)Nc1ccc2nc(-c3ccncc3)[nH]c2c1 ?
Rab9 prom act: -0.3%; ELG1 DNA repair: inconclusive; FLuc modulator: -19.2%; SMN2 splice enh: 8.0%; ELG1 genotoxic: 13.3%; NPC1 promoter act: 4.4%

How did CCCNNC(=O)C(O)(c1cccc(C)c1)c1cccc(C)c1 do in these assays?
Rab9 prom act: -2.5%; ELG1 DNA repair: -5.1%; FLuc modulator: -1.2%; SMN2 splice enh: 0.6%; ELG1 genotoxic: -1.8%; NPC1 promoter act: 3.7%

How did Cc1ccc(C(=O)/C=C/Nc2ccc(S(=O)(=O)Nc3cc(C)nc(C)n3)cc2)cc1 do in these assays?
Rab9 prom act: -2.3%; ELG1 DNA repair: inconclusive; FLuc modulator: inconclusive; ELG1 genotoxic: 10.9%; NPC1 promoter act: -0.7%

What do the screens show for `O=C(NCc1ccc2c(c1)OCO2)c1cccc([N+](=O)[O-])c1`?
Rab9 prom act: -1.9%; ELG1 DNA repair: 4.5%; FLuc modulator: 0.5%; SMN2 splice enh: -16.9%; ELG1 genotoxic: -0.2%; NPC1 promoter act: 1.5%

How did CC1=C(C(N)=O)C(c2ccc(Cl)c(Cl)c2)n2ncnc2N1 (centres undefined) do in these assays?
Rab9 prom act: -6.5%; ELG1 DNA repair: 5.1%; FLuc modulator: 1.7%; ELG1 genotoxic: 2.7%; NPC1 promoter act: 0.5%

Results for O=C(CN1CC[n+]2c(-c3cccs3)csc21)c1ccc(Br)cc1 ?
Rab9 prom act: -3.0%; ELG1 DNA repair: inconclusive; FLuc modulator: -1.0%; SMN2 splice enh: -15.2%; ELG1 genotoxic: -14.0%; NPC1 promoter act: -1.8%

What do the screens show for `CC(=O)Nc1ccc(NC(=O)c2ccc(-n3c(C)ccc3C)cc2)cc1`?
Rab9 prom act: -4.2%; ELG1 DNA repair: 2.4%; FLuc modulator: 21.3µM*; ELG1 genotoxic: inconclusive; NPC1 promoter act: -4.8%

Results for CCc1ccc(NC(=O)c2sc3nc4n(c(=O)c3c2C)CCC4)cc1 ?
Rab9 prom act: inconclusive; ELG1 DNA repair: inconclusive; FLuc modulator: 15.1µM*; ELG1 genotoxic: 8.9%; NPC1 promoter act: 27.8%

How did COc1ccc(/C=N/OC(=O)Nc2ccccc2)cc1[N+](=O)[O-] do in these assays?
Rab9 prom act: 23.4%; ELG1 DNA repair: inconclusive; FLuc modulator: 15.1µM*; SMN2 splice enh: 20.0%; ELG1 genotoxic: 11.9%; NPC1 promoter act: 6.0%

How did Fc1ccc2nc(N3CCCC3)sc2c1 do in these assays?
Rab9 prom act: inconclusive; ELG1 DNA repair: inconclusive; FLuc modulator: 12µM*; SMN2 splice enh: 12.6µM*; ELG1 genotoxic: inconclusive; NPC1 promoter act: 2.24µM*
